A selection: hits, their analogues and other compounds. The true share with any hit is near 3.1%.
14-3-3 Bad PPI – disrupts binding of bovine 14-3-3 zeta to phospho-Bad peptide | P63103 | TR-FRET 14-3-3zeta/Dy647-pBad peptide displacement, 1 h | inhibition, % at 21.7 µM | actives 0.71% (n = 220,000) | AID 781;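 active = inhibition above about 70%, limit read from the data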;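 note: 0% = full 14-3-3 plus peptide FRET controls and 100% = background without 14-3-3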
Target sequence (P63103 whole entry, looked up): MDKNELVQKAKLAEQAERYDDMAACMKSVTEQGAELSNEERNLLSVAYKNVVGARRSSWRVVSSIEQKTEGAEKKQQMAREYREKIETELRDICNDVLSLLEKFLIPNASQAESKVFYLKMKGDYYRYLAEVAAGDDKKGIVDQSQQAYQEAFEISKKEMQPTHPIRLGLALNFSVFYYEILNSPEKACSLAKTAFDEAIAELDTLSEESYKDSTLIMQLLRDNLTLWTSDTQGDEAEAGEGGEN
Mcl-1 Bim block – disrupts Bim peptide binding to human Mcl-1; Q07820; Bead-based flow cytometry, Bim peptide-Mcl-1 binding; inhibition, % at 10 µM; actives 0.1% (n = 190,000); AID 1009; in the data active = inhibition above about 40%;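 note: 0% = no compound tracer wells and 100% = peptide blocker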
Target sequence (Q07820 whole entry, looked up): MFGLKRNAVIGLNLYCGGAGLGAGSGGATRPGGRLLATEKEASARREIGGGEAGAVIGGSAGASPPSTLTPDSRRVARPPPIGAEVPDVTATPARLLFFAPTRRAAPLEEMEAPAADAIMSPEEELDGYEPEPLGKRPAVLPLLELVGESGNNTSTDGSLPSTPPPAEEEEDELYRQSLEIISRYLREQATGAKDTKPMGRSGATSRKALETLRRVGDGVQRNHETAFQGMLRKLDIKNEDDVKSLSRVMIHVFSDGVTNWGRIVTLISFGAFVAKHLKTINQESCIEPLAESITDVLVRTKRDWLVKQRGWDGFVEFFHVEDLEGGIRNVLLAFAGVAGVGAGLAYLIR
Mcl1-Noxa inh – disrupts binding of human Mcl-1 to Noxa peptide. actives 1.5% (n = 220,000). TR-FRET Mcl-1/Noxa peptide binding, 2 h. inhibition, % at 21.7 µM. Q07820;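 active = compounds that cut the protein-peptide binding signal by more than 50% relative to plate controls in a single-dose test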;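 note: His-tagged Mcl-1 with rhodamine Noxa BH3 peptide and terbium anti-His antibody; 0% = Mcl-1 plus Noxa peptide wells and 100% = peptide-only wells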
Mcl1 Bid PPI – disrupts binding of human Mcl-1 to Bid peptide. inhibition, % at 21.7 µM. TR-FRET Mcl-1/Bid-Dy647 peptide binding, 1536-well. Q07820. actives 0.97% (n = 220,000);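 active = compounds that cut the binding signal by more than half at the single screening dose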;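 note: His-tagged Mcl-1 with europium anti-His antibody binding Bid BH3 peptide; 0% = Mcl-1 plus peptide wells and 100% = peptide-only wells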
NCF1 inh – inhibitors of human p47phox binding; p47phox/p22phox peptide binding, fluorescence polarization, 2 h; inhibition, % at 24.7 µM; actives 0.53% (n = 220,000);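 active = inhibition above about 30%, limit read from the data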;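 note: 0% = p47phox with labelled peptide and 100% = labelled peptide alone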
The depositor's hits bear a star; . = no result given; [ ] = remark or other dose.

SMILES	14-3-3 Bad PPI	Mcl-1 Bim block	Mcl1-Noxa inh	Mcl1 Bid PPI	NCF1 inh
COc1ccc(/C=N/NC(=O)c2cc(O)c(O)c(O)c2)cc1Cn1cc([N+](=O)[O-])cn1	28.1	10.0	92.5*	-100.9	-7.5
CCn1c(SCC(=O)c2cccs2)nnc1-c1cccs1	4.4	6.0	18.8	20.7	5.4
CC(=O)c1c(C)nc(-c2ccc(Cl)cc2)nc1N=CN(C)C	84.3*	-1.0	19.9	3.0	-16.8
COc1cc(/C=N/NC(=O)C(Cc2c[nH]c3ccccc23)NC(=O)OCc2ccccc2)cc([N+](=O)[O-])c1O (stereo not drawn)	-8.8	-2.0	81.3*	-63.6	-25.3
CC(=O)OC[C@H]1O[C@@H](n2ncc(=O)[nH]c2=O)[C@H](OC(C)=O)[C@@H]1OC(C)=O	71.4*	0.0	10.3	-0.5	-1.9
Cc1cc(C)c(S(=O)(=O)N2CCCCC2C(=O)O)c(C)c1 (stereo not drawn)	0.8	1.0	1.2	-7.3	-1.0
CCOC(=O)CC(NC(=O)CCc1c(C)nc2ncnn2c1C)c1ccc(OC(C)C)cc1 (stereo not drawn)	0.0	1.0	5.1	-23.4	-1.1
O=C1Nc2ccc(S(=O)(=O)N3CCCC3)c3cccc1c23	-1.5	-3.0	7.1	-11.1	-0.7
CCN(CC)c1ccc(S(=O)(=O)N(CC)CC)cc1NC(=O)c1cccnc1	-19.7	-2.0	2.4	-35.2	-16.7
O[C@@H](CNC[C@H](O)c1ccccc1)c1ccccc1	22.2	9.0	-13.0	-1.7	-7.0
O=C(NNC(=O)c1ccccc1Cl)c1ccco1	-2.5	.	4.1	-9.0	-16.1
CCCn1c(=O)c(C(=O)Nc2ccccc2C(=O)OC)c(O)c2ccccc21	-1.7	0.0	14.4	13.9	44.9*
CCN(CC)c1nc2c3c(nc4c(c3c1C#N)CC(=O)N4c1ccc(Cl)cc1)NC(C)=N2	-10.8	2.0	82.5*	27.1	-35.4
CCc1nnc(NS(=O)(=O)c2ccc(NC(=O)OC)cc2)s1	-5.1	.	18.5	4.3	-11.0
C/C(=N\NC(=O)COc1ccc(C)cc1C(C)C)c1ccc(-n2ccnc2)cc1	5.6	2.0	8.5	-27.6	-11.2
CC1(OC(=O)C2CCCC2)C(=O)C=C2C=C(c3ccsc3)N(C3CC3)C=C2C1=O (stereo not drawn)	-6.4	.	-9.0	-90.5	3.1
Cc1nc2ccccc2n1/N=C/c1ccc([N+](=O)[O-])s1	25.2	-2.0	18.9	29.2	-6.2
COc1ccc(C(=O)Nc2sc3c(c2C#N)CCN(C(C)=O)C3)cc1	-6.0	-2.0	9.6	-33.9	-26.5
COc1ccc(/C=C(/NC(=O)c2ccccc2Cl)C(=O)O)cc1	-12.1	0.0	5.3	-19.4	-6.2
CC(Sc1nnc(-c2cccs2)n1-c1ccccc1)C(=O)NCc1ccc2c(c1)OCO2 (stereo not drawn)	-11.3	-2.0	1.4	-7.5	1.2
CN(C)c1ccc(/C=N/n2c(-c3cccnc3)n[nH]c2=S)cc1	-3.8	-1.0	55.5*	-17.0	-16.5
CNCc1ccccc1Sc1ccc(OC)c(OC)c1	8.2	-6.0	2.1	-27.9	2.0
O=C(C1=C[C@H](C2CC2)C[C@H](OCCCCO)O1)N1CCOCC1	-1.0	0.0	-18.7	-15.8	.
CCOc1ccc(Nc2nc(CC(=O)OC)cc(=O)[nH]2)cc1	89.4*	0.0	-9.4	-12.6	-10.6
c1csc(Cc2nn3c(-c4n[nH]c5c4CCC5)nnc3s2)c1	0.2	2.0	54.0*	-16.6	-11.7
SMILES	14-3-3 Bad PPI	Mcl-1 Bim block	Mcl1-Noxa inh	Mcl1 Bid PPI	NCF1 inh
O=C(NCCCN1CCOCC1)c1sc2ccccc2c1Cl	-5.1	0.0	-8.2	-20.1	-0.7
Brc1cccc(CN2CCCCCCC2)c1	58.4	3.0	16.0	5.5	-5.1
CCOC(=O)c1cccc(Nc2nc(C)cc(C)n2)c1	70.8*	-1.0	3.4	9.8	-5.7
Cc1nn(-c2ccccc2)c2sc(-c3n[nH]c(=S)o3)cc12	2.9	5.0	67.5*	-15.6	-51.6
O=C(OCc1ccc(Cl)cc1)c1ccccc1C(=O)c1ccccc1	-1.9	-1.0	-0.9	11.0	-10.4
CNc1nnc(-c2cc3cc(Cl)ccc3oc2=O)s1	59.7	-1.0	63.7*	13.4	10.0
Cc1ccc(S(=O)(=O)n2cnc3cc([N+](=O)[O-])ccc32)cc1C	70.6*	-1.0	18.6	22.9	7.0
O=C(NCCNC1CCN(Cc2ccccc2)CC1)c1cccs1	70.7*	-1.0	6.7	7.8	-1.8
O=S1(=O)NC(=NCCOCCO)c2ccccc21	-3.0	1.0	-11.9	-37.1	-1.2
CC(=O)NC(Cc1c[nH]c2ccccc12)C(=O)N/N=C/c1ccccc1 (stereo not drawn)	-8.7	-5.0	3.8	-28.2	-7.6
c1ccc(-c2cnnc(SCc3cn4cccnc4n3)n2)cc1	77.5*	1.0	-11.7	-14.6	-4.5
O=C1N=C(N2CCN(c3ccccc3)CC2)S/C1=C\c1ccco1	-12.0	0.0	6.8	-55.1	-7.2
CCC1CCC2(CC1)NC(CO)(CO)CO2 (stereo not drawn)	9.5	-2.0	1.9	63.6*	-5.0
O=C(CN(Cc1ccc(F)cc1)C(=O)C1CSC(=O)C1)NC1CCCCC1 (stereo not drawn)	-14.9	-3.0	-1.6	7.0	-14.1
Cc1ccc(/C=C2\C(=O)Nc3ccccc32)o1	1.9	0.0	62.3*	-42.5	-7.1
O=c1c2cnn(-c3ccccc3)c2nc(-c2ccco2)n1-c1ccccc1	59.4	2.0	23.2	58.4*	-5.4
CC(C)CN(CC(C)C)C(=S)NC1CCCCC1	-9.8	-1.0	15.4	93.0*	-12.8
O=C1NC(=S)N/C1=C/c1ccc(-c2c(Br)cc([N+](=O)[O-])cc2Br)o1	94.7*[fluorescence artefact?]	-2.0	86.3*	98.1*	-27.2
CCOC(=O)CSc1nnc(-c2ccc(OC)cc2)n1CC	-5.4	0.0	1.0	-15.6	-3.0
Cc1cc(=O)c2ccc(C(F)(F)F)cc2[nH]1	56.6	.	29.8	82.7*	-6.6
O=C(Nc1sc2c(c1C(=O)O)CCCCC2)c1ccccc1	-10.7	-12.0	24.0	-6.7	10.7
Cc1cc(C)n(/N=C/c2ccc(C(C)C)cc2)c(=O)c1C#N	14.9	-4.0	2.7	2.2	-5.1
CSc1nc(=S)c2[nH]c(=S)[nH]c2[nH]1	16.5	.	51.0*	-61.2	16.9
CCCOc1ccc(NC(N)=O)cc1OCCC	4.3	-2.0	-0.4	-34.6	31.3*
O=C1c2ccccc2-c2onc3ccc(Oc4ccccc4)c1c23	-0.5	14.0	42.7	8.7	-78.6
O=C(NCc1cccnc1)c1ccc(NC(=O)c2cccc([N+](=O)[O-])c2)cc1	-1.8	1.0	7.2	-17.2	-7.2
Cn1c(=O)c(C(=O)NCCO)c(O)c2ccccc21	6.0	-11.0	-41.7	7.9	-1.7
CN(C)c1ccc(NC2=C(Cl)C(=O)c3ccccc3C2=O)cc1	-14.9	4.0	99.7*	-45.4	26.1
CCCc1nnc(NC(=O)CCC(=O)N2CCN(C3c4ccccc4-c4ccccc43)CC2)s1	6.5	-5.0	-36.9	5.1	-16.8

Assay outcomes: PubChem BioAssay, several laboratories
